Experimental findings from publication PMC11006913 are described below.

Common to all, as to assay: PBM; 200 nM protein, PBS
Conditions in all cases: dsDNA, one strand shown

Assay [1] has as its target T1, SIX6 (Homo sapiens, UniProt O95475 114-200, L167I).
T1 sequence: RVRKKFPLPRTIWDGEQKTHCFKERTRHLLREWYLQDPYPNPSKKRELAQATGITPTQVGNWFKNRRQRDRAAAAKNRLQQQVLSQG

The target in assay [2] is T2, SIX6 (Homo sapiens, UniProt O95475 114-200, L143V).
T2 sequence: T1 sequence with L30V, I54L

Assay [3] has as its target T3, SIX6 (Homo sapiens, UniProt O95475 114-200, H141N).
T3 sequence: T1 sequence with H28N, I54L

Assay [4] addresses T4, SIX6 (Homo sapiens, UniProt O95475 114-200, T165P).
T4 sequence: T1 sequence with T52P, I54L

In assay [5] the target is T5, SIX6 (Homo sapiens, UniProt O95475 114-200, L167M).
T5 sequence: T1 sequence with I54M

Assay [6] has as its target T6, SIX6 (Homo sapiens, UniProt O95475 114-200, L143M).
T6 sequence: T1 sequence with L30M, I54L

The target of assay [7] is T7, SIX6 (Homo sapiens, UniProt O95475 114-200, L143I).
T7 sequence: T1 sequence with L30I, I54L

In assay [8] the target is T8, SIX6 (Homo sapiens, UniProt O95475 114-200, T165G).
T8 sequence: T1 sequence with T52G, I54L

In assay [9] the target is T9, SIX6 (Homo sapiens, UniProt O95475 114-200, T139Q).
T9 sequence: T1 sequence with T26Q, I54L

The target of assay [10] is T10, SIX6 (Homo sapiens, UniProt O95475 114-200, T165A).
T10 sequence: T1 sequence with T52A, I54L

For assay [11], the target named is T11, SIX6 (Homo sapiens, UniProt O95475 114-200, L167V).
T11 sequence: T1 sequence with I54V

Assay [12] addresses T12, SIX6 (Homo sapiens, UniProt O95475 114-200).
T12 sequence: T1 sequence with I54L

Assay [13] addresses T13, SIX6 (Homo sapiens, UniProt O95475 114-200, T165I).
T13 sequence: T1 sequence with T52I, I54L

Residue numbers refer to the chain shown, from its start.

Consider ATGTATCG, for which the binding signal was 11 upbm affinity estimate (log intensity, higher = more binding, comparable within an allelic series) in the assay with SIX6 [1]; 10.3 upbm affinity estimate (log intensity, higher = more binding, comparable within an allelic series) with SIX6 [2]; 11 upbm affinity estimate (log intensity, higher = more binding, comparable within an allelic series) with SIX6 [3]; 10 upbm affinity estimate (log intensity, higher = more binding, comparable within an allelic series) with SIX6 [4]; 10.6 upbm affinity estimate (log intensity, higher = more binding, comparable within an allelic series) with SIX6 [5]; 10.8 upbm affinity estimate (log intensity, higher = more binding, comparable within an allelic series) with SIX6 [6]. Besides, the binding signal was 10.4 upbm affinity estimate (log intensity, higher = more binding, comparable within an allelic series) with SIX6 [7]; 11 upbm affinity estimate (log intensity, higher = more binding, comparable within an allelic series) with SIX6 [8]; 11.1 upbm affinity estimate (log intensity, higher = more binding, comparable within an allelic series) with SIX6 [9]; 11 upbm affinity estimate (log intensity, higher = more binding, comparable within an allelic series) with SIX6 [10]; 10.7 upbm affinity estimate (log intensity, higher = more binding, comparable within an allelic series) in the assay with SIX6 [11]; 10.9 upbm affinity estimate (log intensity, higher = more binding, comparable within an allelic series) in the assay with SIX6 [12]. Besides, the binding signal in the assay with SIX6 [13] is 10.8 upbm affinity estimate (log intensity, higher = more binding, comparable within an allelic series).
As to GTATCACA, the binding signal in the assay with SIX6 [1] is 11.4 upbm affinity estimate (log intensity, higher = more binding, comparable within an allelic series); with SIX6 [2] it was 10.4 upbm affinity estimate (log intensity, higher = more binding, comparable within an allelic series); with SIX6 [3], 11.4 upbm affinity estimate (log intensity, higher = more binding, comparable within an allelic series); in the assay with SIX6 [4], 9.83 upbm affinity estimate (log intensity, higher = more binding, comparable within an allelic series); with SIX6 [5] it was 10.8 upbm affinity estimate (log intensity, higher = more binding, comparable within an allelic series); with SIX6 [6], 11.2 upbm affinity estimate (log intensity, higher = more binding, comparable within an allelic series). Moreover, the binding signal with SIX6 [7] is 10.5 upbm affinity estimate (log intensity, higher = more binding, comparable within an allelic series); with SIX6 [8], 11.6 upbm affinity estimate (log intensity, higher = more binding, comparable within an allelic series); with SIX6 [9] it was 11.4 upbm affinity estimate (log intensity, higher = more binding, comparable within an allelic series); in the assay with SIX6 [10] it was 11.4 upbm affinity estimate (log intensity, higher = more binding, comparable within an allelic series); in the assay with SIX6 [11], 11.2 upbm affinity estimate (log intensity, higher = more binding, comparable within an allelic series); with SIX6 [12] it was 11.2 upbm affinity estimate (log intensity, higher = more binding, comparable within an allelic series). Besides, the binding signal with SIX6 [13] is 11.2 upbm affinity estimate (log intensity, higher = more binding, comparable within an allelic series).
GGTATCAC: the binding signal with SIX6 [1] was 11.6 upbm affinity estimate (log intensity, higher = more binding, comparable within an allelic series); in the assay with SIX6 [2], 10.5 upbm affinity estimate (log intensity, higher = more binding, comparable within an allelic series); with SIX6 [3] it was 11.6 upbm affinity estimate (log intensity, higher = more binding, comparable within an allelic series); in the assay with SIX6 [4], 9.55 upbm affinity estimate (log intensity, higher = more binding, comparable within an allelic series); in the assay with SIX6 [5], 10.9 upbm affinity estimate (log intensity, higher = more binding, comparable within an allelic series); in the assay with SIX6 [6] it was 11.2 upbm affinity estimate (log intensity, higher = more binding, comparable within an allelic series). For the same sequence, the binding signal in the assay with SIX6 [7] is 10.6 upbm affinity estimate (log intensity, higher = more binding, comparable within an allelic series); with SIX6 [8], 11.8 upbm affinity estimate (log intensity, higher = more binding, comparable within an allelic series); with SIX6 [9], 11.6 upbm affinity estimate (log intensity, higher = more binding, comparable within an allelic series); in the assay with SIX6 [10], 11.6 upbm affinity estimate (log intensity, higher = more binding, comparable within an allelic series); in the assay with SIX6 [11], 11.4 upbm affinity estimate (log intensity, higher = more binding, comparable within an allelic series); with SIX6 [12], 11.3 upbm affinity estimate (log intensity, higher = more binding, comparable within an allelic series). Moreover, the binding signal with SIX6 [13] was 11.4 upbm affinity estimate (log intensity, higher = more binding, comparable within an allelic series).
CCCCGAGG: the binding signal is 8.95 upbm affinity estimate (log intensity, higher = more binding, comparable within an allelic series) in the assay with SIX6 [1]; 8.89 upbm affinity estimate (log intensity, higher = more binding, comparable within an allelic series) with SIX6 [2]; 8.99 upbm affinity estimate (log intensity, higher = more binding, comparable within an allelic series) with SIX6 [3]; 8.94 upbm affinity estimate (log intensity, higher = more binding, comparable within an allelic series) in the assay with SIX6 [4]; 9.01 upbm affinity estimate (log intensity, higher = more binding, comparable within an allelic series) in the assay with SIX6 [5]; 9.07 upbm affinity estimate (log intensity, higher = more binding, comparable within an allelic series) with SIX6 [6]. In addition, the binding signal is 8.96 upbm affinity estimate (log intensity, higher = more binding, comparable within an allelic series) with SIX6 [7]; 9.07 upbm affinity estimate (log intensity, higher = more binding, comparable within an allelic series) with SIX6 [8]; 9.12 upbm affinity estimate (log intensity, higher = more binding, comparable within an allelic series) with SIX6 [9]; 8.94 upbm affinity estimate (log intensity, higher = more binding, comparable within an allelic series) in the assay with SIX6 [10]; 9 upbm affinity estimate (log intensity, higher = more binding, comparable within an allelic series) with SIX6 [11]; 8.97 upbm affinity estimate (log intensity, higher = more binding, comparable within an allelic series) with SIX6 [12]. In addition, the binding signal in the assay with SIX6 [13] is 8.96 upbm affinity estimate (log intensity, higher = more binding, comparable within an allelic series).
Take CAGCCCCG: the binding signal is 8.86 upbm affinity estimate (log intensity, higher = more binding, comparable within an allelic series) in the assay with SIX6 [1]; 8.79 upbm affinity estimate (log intensity, higher = more binding, comparable within an allelic series) with SIX6 [2]; 8.86 upbm affinity estimate (log intensity, higher = more binding, comparable within an allelic series) with SIX6 [3]; 8.88 upbm affinity estimate (log intensity, higher = more binding, comparable within an allelic series) with SIX6 [4]; 8.84 upbm affinity estimate (log intensity, higher = more binding, comparable within an allelic series) with SIX6 [5]; 8.78 upbm affinity estimate (log intensity, higher = more binding, comparable within an allelic series) in the assay with SIX6 [6]. Also, the binding signal in the assay with SIX6 [7] is 8.82 upbm affinity estimate (log intensity, higher = more binding, comparable within an allelic series); with SIX6 [8], 8.82 upbm affinity estimate (log intensity, higher = more binding, comparable within an allelic series); with SIX6 [9], 8.98 upbm affinity estimate (log intensity, higher = more binding, comparable within an allelic series); in the assay with SIX6 [10], 8.8 upbm affinity estimate (log intensity, higher = more binding, comparable within an allelic series); in the assay with SIX6 [11], 8.86 upbm affinity estimate (log intensity, higher = more binding, comparable within an allelic series); with SIX6 [12], 8.8 upbm affinity estimate (log intensity, higher = more binding, comparable within an allelic series). For the same sequence, the binding signal in the assay with SIX6 [13] was 8.81 upbm affinity estimate (log intensity, higher = more binding, comparable within an allelic series).
In the case of ACGATACC, the binding signal is 11.2 upbm affinity estimate (log intensity, higher = more binding, comparable within an allelic series) with SIX6 [1]; 10.3 upbm affinity estimate (log intensity, higher = more binding, comparable within an allelic series) with SIX6 [2]; 11.1 upbm affinity estimate (log intensity, higher = more binding, comparable within an allelic series) with SIX6 [3]; 9.65 upbm affinity estimate (log intensity, higher = more binding, comparable within an allelic series) with SIX6 [4]; 10.6 upbm affinity estimate (log intensity, higher = more binding, comparable within an allelic series) with SIX6 [5]; 11 upbm affinity estimate (log intensity, higher = more binding, comparable within an allelic series) with SIX6 [6]. The binding signal in the assay with SIX6 [7] is 10.4 upbm affinity estimate (log intensity, higher = more binding, comparable within an allelic series); with SIX6 [8], 11.3 upbm affinity estimate (log intensity, higher = more binding, comparable within an allelic series); in the assay with SIX6 [9], 11.4 upbm affinity estimate (log intensity, higher = more binding, comparable within an allelic series); with SIX6 [10], 11.1 upbm affinity estimate (log intensity, higher = more binding, comparable within an allelic series); with SIX6 [11], 10.9 upbm affinity estimate (log intensity, higher = more binding, comparable within an allelic series); with SIX6 [12], 11.1 upbm affinity estimate (log intensity, higher = more binding, comparable within an allelic series). Besides, the binding signal in the assay with SIX6 [13] was 11 upbm affinity estimate (log intensity, higher = more binding, comparable within an allelic series).
